Experimental data from PubChem BioAssay.
The source made the active and inactive calls.

Key:
[1] = small molecules captured by biotinylated probe aFSTL3 – biochemical, small-molecule microarray, fluorescence 635/667, stem cell growth factor project, primary screen (AID 1064); settings: higher = more signal;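 further: measures binding of the biotinylated anti-FSTL3 antibody to printed compounds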
[2] = binders from COS7 lysate, DM2A8 probe, primary screen, torsin A project, cell lysate, small-molecule microarray, fluorescence 635/667 (AID 1065); settings: higher = more signal, COS7 lysate expressing mutant human TOR1A
[3] = small molecules captured by biotinylated probe aFGF2 – biochemical, small-molecule microarray, fluorescence 635/667, stem cell growth factor project, primary screen (AID 1067); settings: higher = more signal;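 further: measures binding of biotinylated aFGF2 protein to printed compounds on slides; z-score merges feature fluorescence and signal-to-noise across triplicate slides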
[4] = small molecules captured by biotinylated probe aFGF10 – biochemical, small-molecule microarray, fluorescence 635/667, stem cell growth factor project, primary screen (AID 1071); settings: higher = more signal;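 further: score merges 667 nm spot intensity and signal to noise from triplicate slides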
[5] = target: Neurogenic locus notch homolog protein 2 (Homo sapiens) (UniProt Q04721); experiment: small molecules binding Notch2 protein – biochemical, small-molecule microarray, 635 nm fluorescence, stem cell growth factors, primary screen (AID 1073); settings: higher = more signal
Chain of Neurogenic locus notch homolog protein 2 (Homo sapiens) (Q04721 whole entry, looked up, canonical isoform): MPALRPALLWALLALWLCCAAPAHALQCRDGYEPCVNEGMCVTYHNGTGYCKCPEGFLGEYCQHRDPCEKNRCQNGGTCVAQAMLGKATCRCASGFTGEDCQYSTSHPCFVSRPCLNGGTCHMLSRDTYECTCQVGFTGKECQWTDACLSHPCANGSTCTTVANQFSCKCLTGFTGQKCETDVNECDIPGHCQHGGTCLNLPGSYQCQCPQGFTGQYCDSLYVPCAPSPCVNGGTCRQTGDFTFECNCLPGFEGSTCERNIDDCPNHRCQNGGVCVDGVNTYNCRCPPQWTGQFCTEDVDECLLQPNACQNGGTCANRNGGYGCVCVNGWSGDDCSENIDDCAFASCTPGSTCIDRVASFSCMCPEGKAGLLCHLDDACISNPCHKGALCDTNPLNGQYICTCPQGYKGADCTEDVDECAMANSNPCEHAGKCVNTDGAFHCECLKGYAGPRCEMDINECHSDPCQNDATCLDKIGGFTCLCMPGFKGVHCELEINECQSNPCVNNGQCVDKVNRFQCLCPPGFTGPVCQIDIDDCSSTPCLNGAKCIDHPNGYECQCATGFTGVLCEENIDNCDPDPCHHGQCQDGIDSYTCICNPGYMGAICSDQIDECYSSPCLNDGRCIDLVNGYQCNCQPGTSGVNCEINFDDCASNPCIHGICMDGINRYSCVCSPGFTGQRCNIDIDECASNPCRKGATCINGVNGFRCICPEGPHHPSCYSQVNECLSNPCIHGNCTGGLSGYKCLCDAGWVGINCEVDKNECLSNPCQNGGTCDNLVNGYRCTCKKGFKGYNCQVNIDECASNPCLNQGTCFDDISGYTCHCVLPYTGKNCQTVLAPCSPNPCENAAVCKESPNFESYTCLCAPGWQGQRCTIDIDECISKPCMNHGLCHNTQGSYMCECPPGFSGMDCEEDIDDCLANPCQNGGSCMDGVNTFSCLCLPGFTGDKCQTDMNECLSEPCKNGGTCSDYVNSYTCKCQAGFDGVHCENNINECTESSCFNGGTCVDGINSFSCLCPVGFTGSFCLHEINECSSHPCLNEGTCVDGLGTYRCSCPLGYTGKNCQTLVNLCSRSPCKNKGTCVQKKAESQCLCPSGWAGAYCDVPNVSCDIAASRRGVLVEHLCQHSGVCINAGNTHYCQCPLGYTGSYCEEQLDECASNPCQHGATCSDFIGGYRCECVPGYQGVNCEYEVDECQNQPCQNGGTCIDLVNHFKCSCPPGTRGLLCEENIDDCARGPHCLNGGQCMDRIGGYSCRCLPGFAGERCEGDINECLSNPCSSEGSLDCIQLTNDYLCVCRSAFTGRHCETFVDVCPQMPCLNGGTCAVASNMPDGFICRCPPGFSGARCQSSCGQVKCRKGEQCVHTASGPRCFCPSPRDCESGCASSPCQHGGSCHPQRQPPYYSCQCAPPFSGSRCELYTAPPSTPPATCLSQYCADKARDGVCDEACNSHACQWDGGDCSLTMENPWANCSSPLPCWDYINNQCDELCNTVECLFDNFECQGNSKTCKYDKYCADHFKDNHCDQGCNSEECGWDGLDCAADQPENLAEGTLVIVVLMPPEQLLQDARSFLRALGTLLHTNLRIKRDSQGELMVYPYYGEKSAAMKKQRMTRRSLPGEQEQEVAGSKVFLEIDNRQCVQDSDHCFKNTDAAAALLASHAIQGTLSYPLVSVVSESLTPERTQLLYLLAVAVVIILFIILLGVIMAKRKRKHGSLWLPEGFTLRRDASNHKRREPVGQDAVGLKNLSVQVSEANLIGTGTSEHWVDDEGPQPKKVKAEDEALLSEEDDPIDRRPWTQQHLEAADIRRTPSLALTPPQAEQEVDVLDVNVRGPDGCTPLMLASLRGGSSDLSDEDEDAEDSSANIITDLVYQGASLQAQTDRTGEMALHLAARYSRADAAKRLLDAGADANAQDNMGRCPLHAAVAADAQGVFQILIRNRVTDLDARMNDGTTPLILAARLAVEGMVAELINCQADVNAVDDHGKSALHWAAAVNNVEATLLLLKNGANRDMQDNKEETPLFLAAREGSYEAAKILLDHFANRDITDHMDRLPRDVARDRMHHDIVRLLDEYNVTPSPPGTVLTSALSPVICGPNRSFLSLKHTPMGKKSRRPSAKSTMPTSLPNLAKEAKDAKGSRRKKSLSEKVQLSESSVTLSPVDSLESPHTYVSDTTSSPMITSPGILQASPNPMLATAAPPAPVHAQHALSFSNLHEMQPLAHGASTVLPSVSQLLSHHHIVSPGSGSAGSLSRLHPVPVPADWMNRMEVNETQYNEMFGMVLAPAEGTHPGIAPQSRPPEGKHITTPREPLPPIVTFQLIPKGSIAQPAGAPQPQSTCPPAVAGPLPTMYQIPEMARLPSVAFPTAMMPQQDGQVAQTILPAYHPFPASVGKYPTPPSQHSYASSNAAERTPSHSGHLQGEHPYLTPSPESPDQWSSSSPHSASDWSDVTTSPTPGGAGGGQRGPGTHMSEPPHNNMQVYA

[6] = target: Pro-neuregulin-1, membrane-bound isoform (Homo sapiens) (UniProt Q02297); experiment: small molecules binding neuregulin-1 protein – biochemical, small-molecule microarray, fluorescence 635/667, psychiatric disease protein project, primary screen (AID 1075); settings: NRG1 binding, 635 nm fluorescence, higher = more signal;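 further: score combines 667 nm spot fluorescence with signal to noise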
Chain of Pro-neuregulin-1, membrane-bound isoform (Homo sapiens) (Q02297 whole entry, looked up, the tested form may be a part, canonical isoform): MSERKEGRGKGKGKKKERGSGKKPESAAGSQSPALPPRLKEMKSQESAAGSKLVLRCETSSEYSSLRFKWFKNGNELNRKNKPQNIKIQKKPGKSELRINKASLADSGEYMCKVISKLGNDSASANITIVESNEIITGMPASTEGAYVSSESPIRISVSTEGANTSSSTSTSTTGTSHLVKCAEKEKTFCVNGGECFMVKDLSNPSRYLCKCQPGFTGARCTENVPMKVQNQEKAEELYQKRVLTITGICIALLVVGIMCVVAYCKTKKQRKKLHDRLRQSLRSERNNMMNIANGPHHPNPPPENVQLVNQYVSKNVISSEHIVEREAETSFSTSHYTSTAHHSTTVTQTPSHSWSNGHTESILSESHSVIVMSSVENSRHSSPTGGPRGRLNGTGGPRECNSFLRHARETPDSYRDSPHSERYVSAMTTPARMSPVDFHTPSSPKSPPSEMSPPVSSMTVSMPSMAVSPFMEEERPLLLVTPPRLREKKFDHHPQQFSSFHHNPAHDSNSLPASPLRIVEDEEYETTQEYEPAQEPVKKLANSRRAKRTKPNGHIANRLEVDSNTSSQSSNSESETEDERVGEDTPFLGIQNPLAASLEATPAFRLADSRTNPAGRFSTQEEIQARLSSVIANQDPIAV

[7] = tested on: Neuregulin-1 EGF-like domain; experiment: small molecules binding NRG1 EGF domain – biochemical, small-molecule microarray, 635 nm fluorescence, primary screen (AID 1081); settings: higher = more signal;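 further: binding of the protein to compounds printed on small-molecule microarray slides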
[8] = FRG1 expression reporter modulators in myotubes – cell-based, C2C12 myotubes, firefly/Renilla luciferase, luminescence, FRG1 inhibition for FSHD, primary screen (AID 1084); settings: FRG1 promoter luciferase, higher = more signal, called active from +8 up or from −8 down
[9] = small molecules captured by biotinylated probe aFST – biochemical, small-molecule microarray, fluorescence 635/667, stem cell growth factor project, primary screen (AID 1086); settings: higher = more signal;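 further: score merges 667 nm fluorescence with signal-to-noise of each printed compound spot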
[10] = binders of probe aHhip on microarray, primary screen, stem cell growth factor project, biochemical, small-molecule microarray, fluorescence 635/667 (AID 1087); settings: higher = more signal;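 further: score merges spot fluorescence at 667nm with spot signal to noise ratio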
[11] = tested on: PRMT1 (protein arginine N-methyltransferase 1); experiment: small molecules binding arginine methyltransferase PRMT1 – biochemical, small-molecule microarray, 635 nm fluorescence, primary screen (AID 1088); settings: higher = more signal;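 further: binding of Prmt1 protein to compounds spotted on small-molecule microarray slides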
[12] = growth effects on S. cerevisiae YJM789 – YJM789 clinical isolate, OD600, 24 h, basal, primary screen (AID 1089); settings: higher = more signal, called active from +8 up or from −8 down;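 further: growth of clinical yeast isolate S. cerevisiae YJM 789 seeded 1000 cells per well; test concentration not given here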
[13] = S. pombe growth modifiers, basal conditions – strain 972, OD600, 24 h, no modulator, primary screen (AID 1090);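 further: basal condition with compound alone and no growth modifier present; test concentration not given here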; settings: S. pombe 972 growth, higher = more signal, called active from +8 up or from −8 down
[14] = budding yeast growth modifiers under rapamycin – strain BY4716, OD600, 96 h, primary screen (AID 1091); further: test concentration not given here; settings: S. cerevisiae BY4716 + rapamycin, higher = more signal, called active from +8 up or from −8 down
[15] = target: Torsin-1A-interacting protein 2 (Homo sapiens) (UniProt Q8NFQ8); experiment: small molecules binding lysate-expressed LULL1 – cell lysate, human LULL1 lysate, 635/667 nm fluorescence, primary screen (AID 1092); settings: small-molecule microarray, hLULL1 lysate binding, 635 nm fluorescence; higher = more signal;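 further: probe is lysate of COS7 cells overexpressing human LULL1; score merges per-feature 667 nm fluorescence with signal-to-noise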
Chain of Torsin-1A-interacting protein 2 (Homo sapiens) (Q8NFQ8 whole entry, looked up): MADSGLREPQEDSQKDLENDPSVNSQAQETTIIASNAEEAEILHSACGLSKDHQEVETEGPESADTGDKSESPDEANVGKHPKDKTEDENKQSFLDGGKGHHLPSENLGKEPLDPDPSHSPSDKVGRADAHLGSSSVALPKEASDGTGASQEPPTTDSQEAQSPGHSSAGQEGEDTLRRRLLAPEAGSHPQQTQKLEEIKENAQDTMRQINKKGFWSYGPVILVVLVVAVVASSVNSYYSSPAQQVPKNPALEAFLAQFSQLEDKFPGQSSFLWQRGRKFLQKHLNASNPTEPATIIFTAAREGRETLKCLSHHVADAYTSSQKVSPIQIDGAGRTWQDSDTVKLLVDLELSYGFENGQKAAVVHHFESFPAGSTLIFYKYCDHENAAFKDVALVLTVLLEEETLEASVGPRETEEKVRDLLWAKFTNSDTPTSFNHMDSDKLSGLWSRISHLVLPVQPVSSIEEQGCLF

[16] = optical density change of DRC41 E. coli – strain DRC41, OD650, 24 h, E. coli filamentation project, primary screen (AID 1093);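 further: MC1000 strain lacking acrAB efflux and sulA so SOS filamentation is blocked; test concentration not given here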; settings: E. coli DRC41 growth, higher = more signal, called active from +8 up or from −8 down
[17] = probe aLefty2 binding to arrayed compounds – biochemical, biotinylated probe, 635/667 nm fluorescence, primary screen (AID 1094); settings: small-molecule microarray, higher = more signal;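 further: score merges spot fluorescence near 667 nm with spot signal-to-noise ratio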
[18] = tested on: Noggin (protein binding on small-molecule microarray); experiment: small molecules binding Noggin protein – biochemical, 635/667 nm fluorescence, primary screen (AID 1095); settings: 635 nm fluorescence, higher = more signal;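 further: score merges 667 nm feature fluorescence with signal to noise over triplicate slides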
[19] = target: Neurogenic locus notch homolog protein 3 (Homo sapiens) (UniProt Q9UM47); experiment: small molecules binding NOTCH3 protein – biochemical, 635/667 nm fluorescence, primary screen (AID 1096); settings: small-molecule microarray, 635 nm fluorescence, higher = more signal
[20] = probe aEGFR binding to arrayed compounds – biochemical, biotinylated probe, 635/667 nm fluorescence, primary screen (AID 1097); settings: small-molecule microarray, higher = more signal;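 further: probe is a biotinylated anti-EGFR antibody binding compounds printed on slides; score combines fluorescence near 667 nm and signal to noise of each spot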

Cc1ccc(S(=O)(=O)c2cc3oc2CC[C@@H](CO)NC(=O)N(C)Cc2cn(nn2)C[C@H](Cc2ccccc2)NC3=O)cc1
composite z-score [1]: 0.0181 | composite z-score [2]: 0.345 | composite z-score [3]: -0.0538 | composite z-score [4]: 0.175 | composite z-score [5]: -0.881 | composite z-score [6]: 0.226 | composite z-score [7]: 0.807 | z-score [8]: -0.618 (inactive) | composite z-score [9]: -0.265 | composite z-score [10]: -0.194 | composite z-score [11]: 0.0985 | z-score [12]: 0.342 (inactive) | z-score [13]: -0.772 (inactive) | z-score [14]: 0.0417 (inactive) | composite z-score [15]: 1.66 | z-score [16]: 2.79 (inactive) | composite z-score [17]: -0.131 | composite z-score [18]: 0.0818 | composite z-score [19]: -0.773 | composite z-score [20]: -0.156

C=C(COC)C(=O)CC[C@H](OC(=O)c1ccccc1-c1ccccc1C(=O)O)c1cccc(OCCO)c1
composite z-score [1]: -0.102 | composite z-score [2]: 1.15 | composite z-score [3]: -0.103 | composite z-score [4]: 0.24 | composite z-score [5]: 0.0421 | composite z-score [6]: 1.66 | composite z-score [7]: 1.37 | z-score [8]: -3.97 (inactive) | composite z-score [9]: -0.25 | composite z-score [10]: -0.0296 | composite z-score [11]: 1.54 | z-score [12]: -22.6 (active) | z-score [13]: -20.5 (active) | z-score [14]: -3.63 (inactive) | composite z-score [15]: 4.32 | z-score [16]: 0.573 (inactive) | composite z-score [17]: -0.195 | composite z-score [18]: 2.09 | composite z-score [19]: 0.985 | composite z-score [20]: 0.0004

COC(=O)c1c(CC[C@@H](CO)NC(=O)N[C@H](Cn2cc(-c3cncn3C)nn2)C(C)C)oc(C(C)=O)c1C(=O)OC
composite z-score [1]: -0.151 | composite z-score [2]: 0.874 | composite z-score [3]: -0.043 | composite z-score [4]: 0.66 | composite z-score [5]: 0.193 | composite z-score [6]: 0.692 | composite z-score [7]: 1.09 | z-score [8]: 0.0938 (inactive) | composite z-score [9]: -0.201 | composite z-score [10]: -0.261 | composite z-score [11]: 1.09 | z-score [12]: -0.177 (inactive) | z-score [13]: -1.26 (inactive) | z-score [14]: -0.164 (inactive) | composite z-score [15]: 1.47 | z-score [16]: 2.3 (inactive) | composite z-score [17]: -0.0617 | composite z-score [18]: 0.209 | composite z-score [19]: 0.149 | composite z-score [20]: 0.19

O=C(O)[C@@H]1Cc2c([nH]c3ccccc23)[C@@H](c2ccccc2)N1
composite z-score [1]: -0.675 | composite z-score [2]: -0.15 | composite z-score [3]: -0.109 | composite z-score [4]: 0.35 | composite z-score [5]: 0.464 | composite z-score [6]: 0.144 | composite z-score [7]: 0.125 | z-score [8]: -0.608 (inactive) | composite z-score [9]: 0.084 | composite z-score [10]: -0.0522 | composite z-score [11]: -0.645 | z-score [12]: -0.0524 (inactive) | z-score [13]: -0.474 (inactive) | z-score [14]: -0.731 (inactive) | composite z-score [15]: 0.249 | z-score [16]: 0.294 (inactive) | composite z-score [17]: -0.106 | composite z-score [18]: 0.483 | composite z-score [19]: 0.46 | composite z-score [20]: -0.046

CO[C@H]1O[C@H](CO)[C@@H](OC(=O)CCc2ccccc2)[C@@H]2OC(=O)[C@H](Cc3cccc(Br)c3)C/C=C/C[C@@H](Cc3cccc(Br)c3)C(=O)O[C@@H]12
composite z-score [1]: 0.617 | composite z-score [2]: 0.361 | composite z-score [3]: -0.139 | composite z-score [4]: -0.722 | composite z-score [5]: -1.2 | composite z-score [6]: 0.964 | composite z-score [7]: -0.0592 | z-score [8]: -2.01 (inactive) | composite z-score [9]: 0.0729 | composite z-score [10]: -0.134 | composite z-score [11]: 0.922 | z-score [12]: -4.85 (inactive) | z-score [13]: -4.06 (inactive) | z-score [14]: 3.62 (inactive) | composite z-score [15]: 0.8 | z-score [16]: 2.82 (inactive) | composite z-score [17]: -0.134 | composite z-score [18]: -0.6 | composite z-score [19]: -0.791 | composite z-score [20]: -0.186

C=CCNC(=O)[C@H]1[C@@H]2C(=O)O[C@@H](c3ccccc3)[C@@H](c3ccccc3)N2[C@@H](c2ccccc2OCCO)[C@]12C(=O)N(C(=O)OCCOC)c1ccc(C#CCNC(N)=O)cc12
composite z-score [1]: 0.173 | composite z-score [2]: 0.912 | composite z-score [3]: -0.0547 | composite z-score [4]: 0.149 | composite z-score [5]: 0.284 | composite z-score [6]: 1.32 | composite z-score [7]: 1.06 | z-score [8]: -1.53 (inactive) | composite z-score [9]: 0.428 | composite z-score [10]: 0.0623 | composite z-score [11]: 1.55 | z-score [12]: 0.602 (inactive) | z-score [13]: -0.26 (inactive) | z-score [14]: 3.16 (inactive) | composite z-score [15]: 2.39 | z-score [16]: 2.35 (inactive) | composite z-score [17]: -0.108 | composite z-score [18]: 0.878 | composite z-score [19]: 1.15 | composite z-score [20]: -0.0389
